In all, about 43,000 compounds went through this assay and about 830 (1.9%) were called active. Another 30% or so got no clear call; they are omitted. Many of the other results were omitted from the sample, so actives are more common in it than they were. Unmarked numbers belong to inactive results. How the source made its calls: active means clear falling dose curves in both reporters; inconclusive means both reporters move, but less clearly or upward; inactive means either reporter flat; the % is the NLuc reporter signal.
experiment: Cell-based coincidence reporter assay to measure PMP22 gene transcription in S16 Pmp22-F2sN cells - Primary screen; details: S16 Pmp22-F2sN Schwann cells (luciferase reporters placed in the Pmp22 gene), FLuc/NLuc coincidence luminescence, 24 h; series mostly up to 57.5 µM; activity change, negative = inhibition: at the top concentration
Procedure, shortened: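 Rat S16 Pmp22-F2sN cells, 500-1,000/well in phenol red-free DMEM + 10% FBS, compound-treated 24 h (37C, 5% CO2). Luminescence: FLuc read, Stop&Glo added, NLuc read.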
On the % scale 0 is the no-effect control and ±100 the full control effect; potency means the concentration at half of the fitted maximal effect.

Structure (SMILES)	activity change, negative = inhibition	Potency
COc1cccc(CNC(=O)C(NS(=O)(=O)c2ccc3nc(C)sc3c2)C(C)C)c1 (stereo unspecified)	1.61%	
CCOc1ccccc1NC(=O)Cn1nnc(C(=O)NCc2cccs2)c1N		0.401 µM (active)
CC1CCN(S(=O)(=O)c2ccc3c(c2)N(CC(=O)NCCc2ccccc2)C(=O)CO3)CC1	-25.2%	
COc1ccccc1CNC(=O)C(=O)NCC(c1ccco1)S(=O)(=O)c1ccc(F)cc1 (stereo unspecified)	-28.9%	
COc1cc(NC(=O)C2CCN(c3cnccn3)CC2)cc(OC)c1	-10.2%	
CCOC(=O)C1CCN(c2ncnc3c2c(-c2ccccc2)cn3-c2cccc(C)c2)CC1	29.9%	
CCC(=O)Nc1ccc(C)cc1-c1nc2ccccc2n(Cc2ccccc2)c1=O	1.15%	
CC1=Nc2cc(C(=O)NCc3ccc(C)cc3)ccc2Sc2ccc(Cl)cc21	-6.27%	
O=S(=O)(c1ccc2nc(NCc3ccccc3Cl)ccc2c1)N1CCCCC1	-32.7%	
O=C(CSc1oc(-c2ccc(F)cc2)nc1S(=O)(=O)c1ccc(Br)cc1)NC1CCCCC1	0.395%	
CCOC(=O)Cc1ccc(NC(=O)Nc2c[nH]c(=O)[nH]c2=O)cc1	8.78%	
CCOC(=O)c1oc2ccc(S(=O)(=O)n3nc(-c4ccccc4OC)cc3N)cc2c1C		14.4 µM (active)
COc1cc(C(=O)NCCc2csc3nc(-c4ccccc4C)nn23)cc(OC)c1OC	44.6%	
O=C(CCc1nc(CN2CCN(S(=O)(=O)c3ccc(Cl)cc3)CC2)no1)N1CCCCC1	-9.23%	
O=C(c1ccc2c(c1)N(Cc1ccc(F)cc1)C(=O)c1ccccc1S2(=O)=O)N1CCN(c2ccccn2)CC1		15.6 µM (active)
COc1cccc(CNS(=O)(=O)c2cc3c(cc2C)n(C)c(=O)c(=O)n3C)c1	-24.1%	
Cc1ccc(C2C=C(c3ccc(Cl)cc3)Nc3nc(NC(=O)CCC(=O)O)nn32)cc1 (stereo unspecified)	-1.58%	
CCOC(=O)C1=C(c2ccccc2)Nc2ncnn2C1c1ccc(Cl)cc1 (stereo unspecified)	-19.3%	
Cc1cc(C)c(NC(=O)CSc2nc3ccncc3[nH]2)c(C)c1	-45.4%	
CCCn1c2ccccc2c2cnn(CC(=O)N3CCCC(C(=O)OCC)C3)c(=O)c21 (stereo unspecified)	-19.6%	
Cc1ccccc1CNC(=O)C(=O)NCC(c1cccs1)S(=O)(=O)c1cccs1 (stereo unspecified)	-27.5%	

Structure (SMILES)	activity change, negative = inhibition	Potency
Cc1nnc(SCC(=O)NCc2ccccc2Cl)c2nn(-c3ccccc3)c(C)c12		14.1 µM (active)
COc1ccccc1-c1cc2nc(C)c(CCC(=O)NC3CCCCC3)c(C)n2n1	-2.27%	
COc1ccc(/C=C/c2noc(-c3ccccc3O)n2)cc1OC	-88.6%	
COCC(C)NS(=O)(=O)c1ccc(N2CCCCS2(=O)=O)cc1 (stereo unspecified)	-17.4%	
CCOC(=O)c1ccc(NC(=O)C2CC(=O)NC(=Nc3ccc(C)c(C)c3)S2)cc1 (stereo unspecified)	-24.1%	
CCOC(=O)c1ccc(NC2=CC(c3ccc(OCC)cc3)N(c3ccc(C(=O)OCC)cc3)C2=O)cc1 (stereo unspecified)	-0.625%	
COc1ccc(NC(=O)C2CCN(c3ccc(Sc4ccc(C)cc4)nn3)CC2)c(OC)c1	-27.1%	
CCOc1ccc(N(Cc2ccccc2)C(=O)c2nc(S(C)(=O)=O)ncc2Cl)cc1		1.5 µM (active)
CCc1ccc(Nc2nn3c(=O)c4cc5c(cc4nc3s2)OCO5)cc1	-6.98%	
CCS(=O)(=O)c1ncc(N(Cc2ccc(F)cc2)Cc2ccco2)c(C(=O)Nc2cc(C)ccc2C)n1	1.94%	
CCCn1c2ccccc2c2cnn(CC(=O)NCCCOC(C)C)c(=O)c21	-4.77%	
CCOc1ccc(CNCc2c(C(=O)O)c(C)n(Cc3cccc(OC)c3)c2C)cc1OC	-23.9%	
Fc1ccc(-c2nc(Nc3cccc(Cl)c3)nc3c2COc2ccccc2-3)cc1	1.62%	
Cc1cc(C)cc(-n2c(SCC(=O)NCC3CCCO3)nc3c([nH]c4ccccc43)c2=O)c1 (stereo unspecified)	-19.2%	
COc1ccccc1NC(=O)CN1C(=O)c2ccccc2Sc2ccc(C(=O)N3CCCC3)cc21	-28%	
CCCCS(=O)(=O)c1oc(-c2cccs2)nc1S(=O)(=O)c1ccccc1		1.82 µM (active)
CCCCn1c(=N)c(S(=O)(=O)c2ccccc2)cc2c(=O)n3cccc(C)c3nc21	-13.2%	
Cc1ccc(-n2nc(C)c(C(=O)O)c2-n2cccc2)cc1	-0.533%	
CCOC(=O)c1ccc(NC(=O)c2nc(SCc3ccc(F)cc3)ncc2Cl)cc1	-29.1%	
O=S(=O)(Nc1ccc2nc(-c3cccc(Cl)c3)oc2c1)c1ccccc1	-19.7%	
Cc1ccc(C)c2sc(NC(=O)c3ccc(S(=O)(=O)N4CCCC4)cc3)nc12	-6.67%	

Structure (SMILES)	activity change, negative = inhibition	Potency
CCSc1ncc(Cl)c(C(=O)Nc2cc(C)ccc2C)n1	4.67%	
CCOCCCNC(=O)c1cc2c(=O)n3ccccc3nc2s1	-12.9%	
CCc1ccc2oc(-c3ccc(C)c(NC(=O)/C=C/c4ccco4)c3)nc2c1	-6.73%	
Cc1ccc(C)c(N2CCN(C(=O)Cn3nc(C)c4sc5ccccc5c4c3=O)CC2)c1	11.4%	
O=C(CSc1nccn1Cc1ccc(F)cc1)NCc1ccccc1	0.174%	
COc1ccc(C2Sc3ccccc3NC3=C2C(=O)c2ccccc23)c(OC)c1OC (stereo unspecified)		7.27 µM (active)
Cc1ccc(CNC(=O)CSc2c3c(nc4cc(Cl)ccc24)CCCC3)cc1	-14.6%	
COc1ccc(CNC(=O)CSc2nc3ccccc3nc2Cc2ccccc2)cc1	0.264%	
CCOCCCNC(=O)c1ccc2nc(CCc3ccccc3)oc2c1	0.539%	
CCOC(=O)c1c(C)[nH]c(CCC(=O)NCCCN2CCN(c3cccc(Cl)c3)CC2)c1C		17.9 µM (active)
Cc1ccc(NC(=O)c2nc(S(=O)(=O)Cc3cccc(C)c3)ncc2Cl)cc1		4.22 µM (active)
CCn1c(=O)c2cc(C(=O)NCCc3ccc(Cl)cc3)sc2c2ccccc21	-26.8%	
O=C(Cn1ncc2c3ccccc3n(Cc3ccccc3)c2c1=O)NCc1ccccn1	-17.6%	
Cc1ccc(-c2onc(C)c2C)cc1S(=O)(=O)Nc1ccccn1	1.02%	
Cc1ccc(C)c(N2CCN(C(=O)Cc3c(C(=O)O)c(C)cn3C)CC2)c1	0.691%	
CCc1ccc(NS(=O)(=O)c2ccc3[nH]cc(C(=O)NCCc4cccc(C)c4)c(=O)c3c2)cc1	-16.7%	
Cc1ccc2nc(COc3ccc(NC(=O)COc4ccccc4F)cc3)cc(=O)n2c1	-12.1%	
CCC(C)c1ccc2oc(-c3ccc(NC(=O)c4cc5ccccc5o4)cc3)nc2c1 (stereo unspecified)	-12.1%	
O=C(NCC(c1ccco1)S(=O)(=O)c1cccs1)c1ccc(F)cc1 (stereo unspecified)	-8.16%	

From PubChem BioAssay AID1508649 (National Center for Advancing Translational Sciences (NCATS), 2021)
